The results in this text go back to PubChem BioAssay AID493056 (National Center for Advancing Translational Sciences (NCATS), 2011).

Molecules are shown by their SMILES. Among all 360,000 compounds or so, about 2,400 (0.67%) were called active. Many of the other results were omitted from the sample, so actives are more common in it than they were. A number with no mark means an inactive call. Rule as the data show it: active = enhancement above about 30%; inactive = the rest.

Sequence of Thyrotropin-releasing hormone receptor (Homo sapiens) (P34981 whole entry, looked up): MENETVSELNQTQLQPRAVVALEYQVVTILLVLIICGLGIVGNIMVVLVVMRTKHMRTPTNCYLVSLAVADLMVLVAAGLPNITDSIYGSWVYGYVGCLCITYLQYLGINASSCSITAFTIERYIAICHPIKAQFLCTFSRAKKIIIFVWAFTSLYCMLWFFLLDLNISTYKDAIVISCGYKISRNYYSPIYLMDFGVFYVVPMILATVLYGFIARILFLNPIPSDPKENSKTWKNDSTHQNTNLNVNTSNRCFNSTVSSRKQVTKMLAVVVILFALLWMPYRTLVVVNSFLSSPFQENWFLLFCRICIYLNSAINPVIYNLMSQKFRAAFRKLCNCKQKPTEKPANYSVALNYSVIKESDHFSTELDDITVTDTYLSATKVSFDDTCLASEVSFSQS

The assay has as its target Thyrotropin-releasing hormone receptor (Homo sapiens) (UniProt P34981). The assay is described as follows: qHTS for Small Molecule Agonists and Allosteric Enhancers of Human TRH Receptor: Primary Screen for Enhancers. Also: 0% is about no effect. Conditions: TRHR cells, fluo-8 calcium fluorescence, EC20 TRH enhancement; at 2 µM; stronger effect = higher value. Put shortly:
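TRHR-expressing cells loaded with fluo-8 calcium dye were read kinetically (ex 480/em 530) during compound addition, then stimulated with an EC20 of TRH (10 nM final). Enhancement of the Gq-mediated intracellular calcium response was scored.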
(In general: qHTS replaces the single test concentration by a dilution series.)
Take `O=C(CC12CC3CC(CC(C3)C1)C2)NCc1ccco1`: the enhancement was -4.28%.

As to `COc1ccc(Cl)cc1NC(=O)CN(C)Cc1ccc(OC)c(OC)c1`, the enhancement is 56.6% (active).

For the compound `CSc1ccc(S(=O)(=O)N2CCC(C(=O)NCc3ccncc3)CC2)cc1`, the enhancement is 0.598%.

`O=C(C1CCN(C2CCN(Cc3ccc4cc(F)ccc4n3)CC2)CC1)N1CCCC1`: the enhancement was -6.35%.

With `NC(=O)CSc1nc2c(oc3ccccc32)c(=O)n1Cc1ccccc1`, the enhancement was -1.53%.

With `CN(CC(=O)Nc1ccccc1F)S(=O)(=O)c1ccc2c(c1)c(=O)n(C)c(=O)n2C`, the enhancement was -1.52%.

As for `O=C(Nc1ccc(F)cc1)c1cccnc1N1CCOCC1`, the enhancement is -2.71%.

As for `O=C(CN1C(=O)c2cccc3cccc1c23)Nc1ccccc1`, the enhancement is 43.7% (active).

On to `Cc1ccc(Cn2ncc3c4sc(C)cc4n(C)c3c2=O)c(C)c1`, for which the enhancement is 4.39%.

As for `Cc1cc2nc(-c3ccc(NC(=O)c4cc5ccccc5o4)cc3)oc2cc1C`, the enhancement is -7.25%.

For `CCCn1c2ccccc2c2cnn(CC(=O)N(CC)c3cc(C)ccc3C)c(=O)c21`, the enhancement was -3.36%.

`Cc1c(CN2CCC(CO)(CCOc3ccccc3)CC2)[nH]c2ccc(Cl)cc12`: the enhancement is 35.6% (active).

As for `CC(C(=O)N(C)CC(=O)Nc1ccccc1C(F)(F)F)N1C(=O)c2ccccc2C1=O` (stereo unspecified), the enhancement was 35.3% (active).

Consider `CCOc1ccc(C(C)=O)cc1COC(=O)CNC(=O)c1cccs1`, for which the enhancement was 34.6% (active).

As to `Cc1ccc(C(=O)Nc2c(C(=O)NC(C)(C)C)oc3ccccc23)cc1`, the enhancement is 6.66%.

For `CCOC(=O)c1cc(NC(=O)c2ccc(F)cc2)c(=O)n2c1oc1ccccc12`, the enhancement was -6.78%.

As to `CCN1CCN(Cc2c(O)ccc3oc(C)c(C(=O)Nc4ccc(C)cc4C)c23)CC1`, the enhancement was 4.91%.

`Cc1ccc(/C=C(\C#N)C(=O)Nc2cc(C)ccc2C)cc1`: the enhancement was -0.361%.

Consider `O=C(Nc1nnc(-c2ccc(Cl)cc2)o1)c1ccccc1Br`, for which the enhancement is 1.12%.

`O=[S+]([O-])(c1ccc2c(c1)OCCO2)N1CCN([S+](=O)([O-])c2c(Cl)cc(Cl)cc2Br)CC1`: the enhancement is -1.85%.

Take `O=C(Nc1ccccc1N1CCOCC1)c1ccncc1`: the enhancement was 6.76%.

For `Cc1cccc(-n2c(=O)c3c(c4cc(C)ccc4n3C)n(CC(=O)Nc3ccccc3Cl)c2=O)c1`, the enhancement is -2.31%.

As for `COc1ccc2c(CNCCc3ccccc3C)c(C(=O)O)n(Cc3ccccc3C)c2c1`, the enhancement is -16.3%.

As for `CCOC(=O)C1=C(O)/C(=C/c2cc(C)n(-c3ccccc3)c2C)N=C1C`, the enhancement is 43.5% (active).

With `CCCCn1c(N)c(N(CCOC)C(=O)c2cccc(S(=O)(=O)N(C)c3ccccc3)c2)c(=O)[nH]c1=O`, the enhancement was -3.31%.

`O=C(C1COc2ccccc2O1)N(Cc1cccnc1)c1nc2c(F)cc(F)cc2s1` (stereo unspecified): the enhancement is -1.37%.

With `Cc1ccc(O)c(NC(=O)c2cc(-c3ccc(F)cc3)no2)c1`, the enhancement is -8.05%.

On to `Cc1ccc(NC(=O)CSc2nc3c([nH]c4ccccc43)c(=O)n2-c2ccccc2)cc1Cl`, for which the enhancement is -2.92%.

Regarding `CCCC(=O)Nc1ccc(NC(=O)c2sc3ccccc3c2Cl)cc1`, the enhancement was -1.06%.

Turning to `O=C(CSc1nnc(-c2ccccc2F)o1)Nc1cccc(C(F)(F)F)c1`, the enhancement is 8.13%.

Turning to `Clc1ccc2nc(-c3ccccc3)nc(C(Cl)Cl)c2c1`, the enhancement was 2.39%.

In the case of `Cc1cc(NS(=O)(=O)c2ccc(NC(=O)c3ccccc3C)cc2)nc(C)n1`, the enhancement was 10.7%.

`O=C(NCc1ccccc1)C1CCCN(S(=O)(=O)c2cccs2)C1` (stereo unspecified): the enhancement was 4.34%.

For `CCCc1cc(=O)[nH]c(SCC(=O)c2c(N)n(CC(C)C)c(=O)n(C)c2=O)n1`, the enhancement is 38.3% (active).

`O=C(Cn1c(=O)nc(-c2ccccc2)c2cc(Cl)ccc21)NCc1ccc(Cl)cc1`: the enhancement is 10.8%.

`CN1CCN(S(=O)(=O)c2ccc(N3CCN(S(=O)(=O)c4cccs4)CC3)nc2)CC1`: the enhancement was 39.6% (active).

As to `CCOC(=O)C1CCN(C(=O)Nc2cccc(OC)c2)CC1`, the enhancement is -1.73%.

Regarding `COC(=O)c1sc2ncccc2c1-n1c(C)ccc1C`, the enhancement was 4.46%.

Turning to `Cc1ccc(N(C(=O)CNC(=O)c2ccco2)C(C(=O)NC2CCCC2)c2ccncc2)cc1` (stereo unspecified), the enhancement was 0.937%.

Consider `Cc1ccc(CN(C(=O)COc2ccc(Cl)cc2C)C2CCS(=O)(=O)C2)o1` (stereo unspecified), for which the enhancement was 1.47%.

With `Cc1c(C(=O)Nc2cccc(Cl)c2)oc2ccc(S(=O)(=O)N3CCOCC3)cc12`, the enhancement is -6.24%.

With `CCCOc1ccc(Cc2c(O)nc(SC)[nH]c2=O)cc1C`, the enhancement is 40.1% (active).

As to `COc1ccc(S(=O)(=O)c2cn(C)c3cc(N4CCCCC4)c(F)cc3c2=O)cc1`, the enhancement was 7.82%.

Turning to `COn1c(-c2ccc(Cl)cc2Cl)nc2ncccc21`, the enhancement was 31.3% (active).

Take `Cc1ccc(C(=O)Nc2ccc(OCc3cc(=O)n4c5c(sc4n3)CCCC5)cc2)cc1`: the enhancement is -8.75%.

For the compound `COc1cc(C(=O)N(Cc2ccc(C(C)C)cc2)C2CCS(=O)(=O)C2)cc(OC)c1OC` (stereo unspecified), the enhancement was -5.35%.

For the compound `Cn1cccc1C1(C(F)(F)F)NCCNC1=O` (stereo unspecified), the enhancement was 50.7% (active).

Take `CCN1CCC(N(Cc2ccc(F)cc2)C(=O)Nc2cc(C)ccc2C)CC1`: the enhancement was 10%.

With `CC(C)Cn1c(N)c(C(=O)COC(=O)CN2C(=O)C3CC=CCC3C2=O)c(=O)n(C)c1=O` (stereo unspecified), the enhancement is 0.142%.

`COc1ccc2oc(=O)c(-c3cn4c(n3)sc3cc(OC)ccc34)cc2c1`: the enhancement was 1.26%.

As for `CCC(C)NC(=O)Cn1c(=O)n(-c2ccc(Cl)cc2)c(=O)c2c3c(sc21)CCCC3` (stereo unspecified), the enhancement was 2.95%.

Regarding `Cc1csc(SCC(=O)Nc2sccc2C#N)n1`, the enhancement was -4.36%.

With `COc1cccc(CNC(=O)Cn2ncn3c(cc4ccccc43)c2=O)c1`, the enhancement is 4.48%.

For the compound `COC(=O)c1cccc(NC(=O)CSc2nc(C)cc(=O)[nH]2)c1`, the enhancement is 36.7% (active).

On to `COc1ccc(Cc2n[nH]c(=S)n2NC(=O)Nc2ccc(C)cc2)cc1`, for which the enhancement is -6.6%.

On to `O=C(CSc1nccn1Cc1ccc(F)cc1)NCc1ccccc1`, for which the enhancement was 1.55%.

`Cc1cccc(CC(=O)Nc2cccc(-c3cn4cccnc4n3)c2)c1`: the enhancement is -2.19%.

With `COc1ccccc1C(=O)N(Cc1ccc(C)o1)C1CCS(=O)(=O)C1` (stereo unspecified), the enhancement was 0.844%.

Regarding `COc1ccc(NC(=O)CSc2ncnc3[nH]ncc23)cc1`, the enhancement is 3.87%.

On to `CCc1nc2c(cnn2-c2ccc(C)cc2)c(=O)n1-c1ccc(C)cc1`, for which the enhancement is -4.12%.

`CCOC(=O)N1CCC(NC(=O)c2cnn(-c3cccc(C)c3)c2C2CCN(C(=O)OC(C)(C)C)CC2)CC1`: the enhancement was 5.75%.

Regarding `O=c1cc(CSc2ncn[nH]2)[nH]c2ccc(F)cc12`, the enhancement is 0.991%.

Take `O=C(COC(=O)c1ccccc1Br)Nc1nnc(-c2ccccc2)o1`: the enhancement was 32.2% (active).

For `CN(C)S(=O)(=O)c1cccc(NC(=S)NCc2ccc3c(c2)OCO3)c1`, the enhancement was 34% (active).

Take `COc1cc2c(cc1OC)C(COc1ccc(F)cc1)N(C(=O)c1ccccc1F)CC2` (stereo unspecified): the enhancement is -0.875%.

Take `Nn1c(SCC(=O)Nc2nccs2)nnc1-c1ccco1`: the enhancement is 4.24%.

In the case of `O=C(NCc1ccc2c(c1)OCO2)C12CC3CC(CC(C3)C1)C2`, the enhancement is -3.78%.

For the compound `Cc1nnc(SCC(=O)Nc2cccc(N)c2)n1-c1ccccc1`, the enhancement was 3.5%.

As to `O=C(Cn1cnc2ccccc2c1=O)NCC1COc2ccccc2O1` (stereo unspecified), the enhancement was 38.9% (active).

For the compound `CCn1c(=O)c(=O)n(CC)c2cc(N3CCCCC3)c(NC(=O)c3ccc(Cl)cc3)cc21`, the enhancement was 4.4%.

Consider `CC(=O)c1cccc(NC(=O)CSc2nc3c(c(=O)[nH]2)CCC3)c1`, for which the enhancement was -3.58%.

For the compound `Cc1cc(C)c2oc(C(=O)Nc3c(C(=O)Nc4ccccc4)oc4ccccc34)cc(=O)c2c1`, the enhancement was -1.76%.

With `O=C(NCc1nnc(C(=O)Nc2ccc(C(F)(F)F)cc2Cl)o1)c1ccccc1`, the enhancement was 0.059%.

For the compound `COc1ccc(-n2cnnc2SCC(=O)Nc2cccc(S(N)(=O)=O)c2)cc1`, the enhancement was 17.5%.

Take `CCCC(=O)Nc1cc2nn(-c3ccccc3)nc2cc1C`: the enhancement was -3.06%.

On to `c1cnc(N2CCN(c3ccc4ccccc4n3)CC2)nc1`, for which the enhancement is 45.5% (active).

Turning to `Cc1cccc(OCC(=O)N(Cc2ccc(C(C)C)cc2)Cc2ccco2)c1C`, the enhancement was 3.9%.

In the case of `C/C(=N\NC(=O)Cc1ccccc1[N+](=O)[O-])c1cccnc1`, the enhancement is 2.77%.

On to `COc1ccc(C2CC(=O)Nc3c2c(=O)nc2c(C)cccn32)cc1OC` (stereo unspecified), for which the enhancement is 15%.

With `COc1ccc(C2Sc3ccccc3NC3=C2C(=O)c2ccccc23)c(OC)c1OC` (stereo unspecified), the enhancement was -4.93%.

Consider `CC(C)C(=O)N1CCN(c2nc(-c3ccccc3)c3c(c2C#N)CC(C)(C)OC3)CC1`, for which the enhancement is -1.59%.

For the compound `CCOc1ccc(C(=O)c2cn(Cc3ccc(F)cc3)c3ccc(F)cc3c2=O)cc1`, the enhancement was -6.47%.

In the case of `Cc1ccc(C)c(N2CCN(CCCNC(=O)Nc3ccc(Cl)cc3)CC2)c1`, the enhancement was 2.7%.

Regarding `Cc1csc(CN(C)C(=O)CC2C(=O)NCCN2CC(C)(C)C)n1` (stereo unspecified), the enhancement is 44.2% (active).

On to `CCCN(CCC)CCCNC(=O)Cn1ncc2c3ccccc3n(Cc3ccccc3)c2c1=O`, for which the enhancement was 3.33%.

As to `COc1ccc(NC(=O)CC2SC(N3CCCCC3)=NC2=O)cc1OC` (stereo unspecified), the enhancement is 1.49%.
